Source: PubChem BioAssay (National Center for Advancing Translational Sciences (NCATS))
The list is not random: actives were taken first. Their share in the collection is about 10%.
G9a block = blocks human histone lysine methyltransferase G9a; Q96KQ7; G9a H3K9 monomethylation, AlphaScreen, 2 h; Potency, µM (highest dose often 102 µM), actives largely listed as inhibitors; 350,000 compounds, 8.8% hits; AID 504332; further: nearly all actives have a fitted effect of over 75% in size
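Compounds were preincubated with 20 nM G9a for 15 min, after which biotinylated H3K9 peptide (500 nM) and SAM (20 uM) started a 2 h room-temperature reaction. Monomethylated product was quantified by antibody-based AlphaScreen chemiluminescence.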
JMJD2A Tudor inh = JMJD2A Tudor domain (human) inhibition; O75164; Potency, µM (series often up to 114 µM), hits mostly inhibitors; 390,000 compounds, 4.4% hits; AID 504339; AlphaScreen JMJD2A-Tudor / H3K4me3 peptide binding; further: nearly all actives have a fitted effect of over 50% in size
HP1b chromo inh = blocks HP1-beta chromodomain binding to methylated histone tails. P83916. AlphaScreen HP1-beta / biotin-H3K9me3 peptide binding. Potency, µM (highest dose often 114 µM), usual class: inhibitors. 390,000 compounds, 0.56% hits. AID 540317; further: nearly all actives have a fitted effect of over 70% in size
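Compound inhibition of the preformed complex between 50 nM HP1-beta and 50 nM biotinylated H3K9me3 peptide was read by AlphaScreen. Buffer was PBS pH 7.4 with 0.01% Tween-20. Incubations ran 30 min at room temperature, with 10 ug/mL donor/acceptor beads.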
GLS inh = inhibitors of human glutaminase (GLS). O94925. Potency, µM (doses to about 45.5 µM), actives largely listed as inhibitors. 410,000 compounds, 0.21% hits. GLS enzymatic activity, qHTS titration
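hKGA in 45 mM KH2PO4 (pH 8.2), 0.02% Tween-20 with compound, then 1mM L-Glutamine (stock as added) plus glutamate oxidase/HRP/Amplex red coupling mix. Fluorescence read initially and after 30 min at RT; signal change reflects glutamate formation.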
BAZ2B inh = BAZ2B (human) inhibition; Q9UIF8; AlphaScreen BAZ2B-H3K14Ac peptide displacement; Potency, µM (doses to about 114 µM), actives largely listed as inhibitors; 360,000 compounds, 4.4% hits; AID 504333; further: nearly all actives have a fitted effect of over 60% in size
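In this displacement format the biotinylated H3(5-23) peptide acetylated at Lys14 serves as ligand at 50 nM, with BAZ2B at 50 nM in PBS pH 7.4 containing 0.01% Tween-20. Donor and acceptor beads are 10 ug/mL final.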
Of the large screens only hits and unclear results are named; the others gave an inactive call. The call rests on the fitted dose curve; in most records, active means well fitted curve in the direction sought with a large enough effect; inconclusive means small, poorly fitted or top-dose-only effect, or another doubt; inactive means no such curve, though single readings can be large; an effect the other way counts as inactive or inconclusive.

CC(=O)c1cccc(NC(=S)Nc2ccc(F)cc2)c1	G9a block 50µM
CC(=O)NC(c1cccc(F)c1)c1nc(-c2ccoc2)cs1 (stereo not given)	none (no result: G9a block, JMJD2A Tudor inh, HP1b chromo inh, BAZ2B inh)
CCc1ccc(NC(=O)CSC2=Nc3ccccc3C3=NC(CCC(=O)NCc4cccs4)C(=O)N23)cc1 (stereo not given)	none
Cc1c(C(=O)N/N=C/c2ccccn2)nnn1-c1nonc1N	G9a block inconclusive, JMJD2A Tudor inh 89.1µM, BAZ2B inh 44.7µM
CCOc1ccc(CCNC(=O)c2cc(=O)[nH]c3ccc(S(=O)(=O)N4CCCCC4)cc23)cc1OCC	none
Cc1ccc(C)c(S(=O)(=O)N2CCCOC2CNC(=O)C(=O)NCCCn2ccnc2)c1 (stereo not given)	HP1b chromo inh inconclusive, BAZ2B inh 45µM
CN(C)c1ccc(Cl)cc1N	G9a block 25.1µM, BAZ2B inh inconclusive
C[C@H](C(=O)CC(=O)OC(C)(C)C)[C@H](O)c1ccccc1	G9a block inconclusive
COc1ccc(Nc2c(-c3ccco3)nc3cccc(C)n23)cc1	G9a block 25µM, JMJD2A Tudor inh 56µM, HP1b chromo inh inconclusive, BAZ2B inh 22µM
O=C(c1ccco1)N1CCN(C(=O)c2ccco2)CC1	none (no result: G9a block, JMJD2A Tudor inh, HP1b chromo inh, BAZ2B inh)
O=P(O)(c1ccccc1)c1ccccc1O	JMJD2A Tudor inh inconclusive
Cc1cccc(-c2nsc(SCC(=O)Nc3ccc4c(c3)OCO4)n2)c1	none
O=C(N/N=C/c1ccccn1)c1cc([N+](=O)[O-])cc([N+](=O)[O-])c1	JMJD2A Tudor inh 56µM, BAZ2B inh 50µM
COc1ccc(NC(=O)N2CCc3c([nH]c4ccc(OC)cc34)C2c2ccc(OC)cc2)cc1 (stereo not given)	G9a block inconclusive, JMJD2A Tudor inh inconclusive, BAZ2B inh inconclusive
CC1(C)Cc2c(sc(NC(=S)NC(=O)c3ccccc3)c2C(=O)O)CO1	G9a block 39.8µM, BAZ2B inh inconclusive
COc1cc(NS(=O)(=O)c2ccc(NC(=O)COc3ccccc3Cl)cc2)nc(OC)n1	G9a block inconclusive
COc1ccc(-c2cc(C(=O)OCc3ccccn3)c3ccccc3n2)cc1	G9a block inconclusive, JMJD2A Tudor inh 20µM, BAZ2B inh inconclusive
CCN(CC)S(=O)(=O)c1ccc(N2CCOCC2)c(NC(=O)c2ccco2)c1	none (no result: G9a block, BAZ2B inh)
CCCCCCN1CCN(C2CN(Cc3ccc([N+](=O)[O-])cc3)S(=O)(=O)C2)CC1 (stereo not given)	none (no result: G9a block, JMJD2A Tudor inh, HP1b chromo inh, BAZ2B inh)
Cn1cccc1C(=O)Nc1nc(-c2ccccn2)cs1	JMJD2A Tudor inh 56µM, HP1b chromo inh inconclusive, BAZ2B inh 18µM (no result: G9a block)
Clc1cc(Br)ccc1OCCN1CCOCC1	G9a block 10µM, JMJD2A Tudor inh 0.79µM, HP1b chromo inh inconclusive, BAZ2B inh inconclusive
COCCn1c(=O)c(C)nc2cncnc21	none (no result: JMJD2A Tudor inh, HP1b chromo inh, GLS inh, BAZ2B inh)
CC(C)c1ccccc1OCC(O)CN1CCN(S(=O)(=O)c2ccc([N+](=O)[O-])cc2)CC1 (stereo not given)	G9a block 35µM, JMJD2A Tudor inh 20µM, HP1b chromo inh inconclusive, BAZ2B inh 40µM
Cc1ccc(-n2nc(-c3cccnc3)cc2C(=O)N2CCOCC2)c(C)c1	G9a block 45µM
CCN(CC)S(=O)(=O)c1ccc2c(c1)NC(=O)C1CCCN21 (stereo not given)	none
CCCNC(=O)C1(C)CCCN(Cc2c3ccccc3nn2C)C1 (stereo not given)	none (no result: G9a block, JMJD2A Tudor inh, HP1b chromo inh, BAZ2B inh)
CC(CNC(=O)C1CCCN(S(=O)(=O)N2CCOCC2)C1)c1ccccc1 (stereo not given)	none
CC(=O)c1ccc2c3c(cccc13)C(=O)N(c1c(C)nn(C)c1C)C2=O	G9a block 10µM
Clc1ccccc1N1CCN(c2ncnc3c2c(-c2ccccc2)cn3-c2ccccc2)CC1	none
Cc1c(NC(=O)Cc2cccs2)cccc1[N+](=O)[O-]	G9a block inconclusive, BAZ2B inh 50µM
Cc1nc2ccccc2n1/N=C/c1cccnc1	none
Cc1cc(-c2n[nH]c(=S)o2)c(C)n1-c1ccccc1	G9a block 3.98µM, JMJD2A Tudor inh inconclusive, BAZ2B inh inconclusive
COc1ccc(-c2nc3ccccc3nc2-c2ccc(OC)c(OC)c2)cc1OC	G9a block 20µM
COc1ccc(-c2csc(C(NC(C)=O)c3ccccc3)n2)cn1 (stereo not given)	none (no result: G9a block, JMJD2A Tudor inh, HP1b chromo inh, BAZ2B inh)
COc1ccc2nc3sc(C(=O)N4CCN(c5ccc(F)cc5)CC4)cc3cc2c1	none
Cc1ccc(NC(=O)COc2coc(CN3CCc4ccccc4C3)cc2=O)c(C)c1	G9a block 50µM
Cc1cc(C)n2nc(SCC(=O)NC3CCCCC3)nc2n1	G9a block 44.7µM
COc1ccc(C2C(C(=O)c3sc(C)nc3C)=C(O)C(=O)N2CCN(C)C)cc1OC (stereo not given)	none
